Measurements as given in the OligoGym collection.

Assays:
Assay in all cases: pooled miR-30 sensor sort-seq; sequence = guide strand
Conditions in all cases: shRNA
ESR2 = target: ESR2
ETFA = target: ETFA
ETFB = target: ETFB
FAM162A = target: FAM162A
FAM178A = target: FAM178A
FAM55C = target: FAM55C
FAM57A = target: FAM57A
FAM58A = target: FAM58A
FAM22F = target: FAM22F
FAM73A = target: FAM73A
FAN1 = target: FAN1
FBXL3 = target: FBXL3
FCF1 = target: FCF1
FFAR2 = target: FFAR2
FEZ1 = target: FEZ1
Also: reference of the scale not given here.

TATCGATTGTACACTGATTTGT was tested, and the sensor-assay potency score (higher = more potent) (ESR2) was -0.431.

With TCCAACTTGCATGTCATTGGGA the sensor-assay potency score (higher = more potent) (ETFA) was -0.493.

Sequence TCCCGCTCCACTTTCAACTTGT has a sensor-assay potency score (higher = more potent) (ETFB) of -0.247.

TTTTATCGATTGTACACTGATT was tested, and the sensor-assay potency score (higher = more potent) (ESR2) was -1.06.

Work on TTTCTGGTCAAGCCACTCTGAT yielded a sensor-assay potency score (higher = more potent) (ETFA) of -1.17.

TTTTCTGCCCTCGCATGCCTGA showed a sensor-assay potency score (higher = more potent) (ESR2) of -0.946.

TAGTTCTCACAAATGTGTCAGG showed a sensor-assay potency score (higher = more potent) (ETFA) of -0.609.

TTTCTGAACTGGCACTACCGCC was tested, and the sensor-assay potency score (higher = more potent) (ETFA) was -0.966.

With TTTACAGAGATCTTGTGCCACC the sensor-assay potency score (higher = more potent) (ETFA) was -0.57.

For TATAATACCCACAAATATCTGT, the sensor-assay potency score (higher = more potent) (ETFA) was 0.241.

For TCTTGCTGTCTTTCATCCCAGC, the sensor-assay potency score (higher = more potent) (ETFA) was -0.987.

In the case of TTTCACTTTCTCATCACACTTC, the sensor-assay potency score (higher = more potent) (ETFA) is reported as 0.639.

TAGCTCTGGTCGATCACTTTTT gave a sensor-assay potency score (higher = more potent) (ETFA) of -1.

In the case of TGTAATTGAACTGCTTCTGAGT, the sensor-assay potency score (higher = more potent) (ETFA) is reported as -0.4.

TAAATAGTTCTCACAAATGTGT was tested, and the sensor-assay potency score (higher = more potent) (ETFA) was -0.288.

TAATTGAACTGCTTCTGAGTTG showed a sensor-assay potency score (higher = more potent) (ETFA) of -0.401.

Work on TTGTCGGCCAACTTGGTCAGGG yielded a sensor-assay potency score (higher = more potent) (ESR2) of -0.443.

In the case of TAAATCTGCAACTATTCCATAA, the sensor-assay potency score (higher = more potent) (ETFA) is reported as -0.957.

TTGTACACTGATTTGTAGCTGG was tested, and the sensor-assay potency score (higher = more potent) (ESR2) was 0.245.

TGAACTGCTTCTGAGTTGCCAA gave a sensor-assay potency score (higher = more potent) (ETFA) of -0.648.

AAATATAATCATTATGTCCTTG was tested, and the sensor-assay potency score (higher = more potent) (ESR2) was -0.156.

In the case of TTTCTCATCACACTTCACTGTA, the sensor-assay potency score (higher = more potent) (ETFA) is reported as 0.00115.

With TTAGCTCTGGTCGATCACTTTT the sensor-assay potency score (higher = more potent) (ETFA) was -1.24.

Work on TGTGTAATTGAACTGCTTCTGA yielded a sensor-assay potency score (higher = more potent) (ETFA) of 0.237.

TTATGAAATGTAGCTCTCCATG showed a sensor-assay potency score (higher = more potent) (ETFA) of -1.39.

TATTCCATAATCTGCCACTTGG was tested, and the sensor-assay potency score (higher = more potent) (ETFA) was -0.476.

TTACAGGTAAGGTGTGTTCTAG was tested, and the sensor-assay potency score (higher = more potent) (ESR2) was -0.694.

For TTATGTCCTTGAATGCTTCTTT, the sensor-assay potency score (higher = more potent) (ESR2) was 0.411.

TTGAGCGCCACATCAGCCCCAT gave a sensor-assay potency score (higher = more potent) (ESR2) of -0.177.

TTGATGCCTTTTCTGAACTGGC was tested, and the sensor-assay potency score (higher = more potent) (ETFA) was -0.864.

In the case of TACAGATGTGATAACTGGCGAT, the sensor-assay potency score (higher = more potent) (ESR2) is reported as -0.498.

Sequence TTCCTTTTCAGTGTCTCTCTGT has a sensor-assay potency score (higher = more potent) (ESR2) of 0.263.

For TTCTCATCACACTTCACTGTAC, the sensor-assay potency score (higher = more potent) (ETFA) was -0.442.

In the case of TTGGGCAGCGTGGCGTAGCGGG, the sensor-assay potency score (higher = more potent) (ETFB) is reported as -1.13.

For TTGATTGCAATGATGTCAGAAA, the sensor-assay potency score (higher = more potent) (ETFA) was -0.689.

In the case of ATCATTAACACCTCCATCCAAC, the sensor-assay potency score (higher = more potent) (ESR2) is reported as -1.05.

With TAATTCATCACAGCAGGGCTAT the sensor-assay potency score (higher = more potent) (ESR2) was -0.611.

ATAACCTAAAACAGCTTCCTGC gave a sensor-assay potency score (higher = more potent) (FAM162A) of -0.549.

TAGATAGCTGATCTTCACTCGC showed a sensor-assay potency score (higher = more potent) (FAM162A) of 0.225.

For TTTAGTTCTCGTTCTCTGCAGT, the sensor-assay potency score (higher = more potent) (FAM178A) was -0.0234.

Work on TATGTCTTCTTGTAGTTGCTTC yielded a sensor-assay potency score (higher = more potent) (FAM178A) of 0.216.

TTTGGTTTGAAGCAGAACCAGG gave a sensor-assay potency score (higher = more potent) (FAM55C) of -1.09.

TTCAAGATGACAAAGTAGCTGG gave a sensor-assay potency score (higher = more potent) (FAM55C) of 0.358.

Work on TTGCAGTAGAATGGGATGCTGA yielded a sensor-assay potency score (higher = more potent) (FAM57A) of -0.668.

In the case of TTTATCTTCCTGTAAGCGCTGA, the sensor-assay potency score (higher = more potent) (FAM55C) is reported as 0.412.

TTCGACTTAGGAAGTTTCGAAG was tested, and the sensor-assay potency score (higher = more potent) (FAM57A) was -0.637.

For ATTGATGATGTCACGAGTCCGC, the sensor-assay potency score (higher = more potent) (FAM58A) was -0.413.

For TTAGTTTCTTTTATTCTCCTGG, the sensor-assay potency score (higher = more potent) (FAM55C) was 0.337.

With TTAAACTCCACTAAATCTGGAA the sensor-assay potency score (higher = more potent) (FAM55C) was -0.0245.

In the case of TAGGAAGTTTCGAAGAGTGAGG, the sensor-assay potency score (higher = more potent) (FAM57A) is reported as -0.893.

In the case of TTGATGATGTCACGAGTCCGCA, the sensor-assay potency score (higher = more potent) (FAM58A) is reported as -0.773.

With AAGCACAGCAGGGTCTTCGGAC the sensor-assay potency score (higher = more potent) (FAM22F) was -0.95.

ATCGATTTCATGACTTTCCTTT was tested, and the sensor-assay potency score (higher = more potent) (FAM58A) was 0.417.

With TTGGGTTAAAGTACCTGTTGGA the sensor-assay potency score (higher = more potent) (FAM58A) was 0.579.

For TTGGGGAGTGTCAAAGAGCCGG, the sensor-assay potency score (higher = more potent) (FAM57A) was -1.25.

Work on TAGTTTCAGAAATTCTTCCTGA yielded a sensor-assay potency score (higher = more potent) (FAM55C) of 0.381.

With TTGAGATAGTTCTAGACTGTTA the sensor-assay potency score (higher = more potent) (FAM55C) was -0.125.

In the case of AAACACTCTACTACCAACCAAA, the sensor-assay potency score (higher = more potent) (FAM55C) is reported as -0.932.

With TGATGTGTGATCATGAGGCGGT the sensor-assay potency score (higher = more potent) (FAM57A) was 0.245.

For TGACAGGAGACTCTCCAGGGAG, the sensor-assay potency score (higher = more potent) (FAM22F) was -0.895.

TTGGTCTCGCAAAAGAACTTAT showed a sensor-assay potency score (higher = more potent) (FAM58A) of -0.839.

TTGGAGCAGGCTTAGTCCCTGC was tested, and the sensor-assay potency score (higher = more potent) (FAM57A) was -0.863.

Sequence TATGGTAAATGGTGCAAGCAGT has a sensor-assay potency score (higher = more potent) (FAM58A) of -0.754.

Work on TAGGACCAGTACATGAAGGGGA yielded a sensor-assay potency score (higher = more potent) (FAM57A) of 0.407.

With TTTCTTTGTAAGCACTCTGTAA the sensor-assay potency score (higher = more potent) (FAM55C) was -0.921.

Sequence ATCACGTCGTCGCAGGAGCGAA has a sensor-assay potency score (higher = more potent) (FAM57A) of -1.8.

TCTCGCAAAAGAACTTATGGTA showed a sensor-assay potency score (higher = more potent) (FAM58A) of -0.0793.

Work on TTTCGACTTAGGAAGTTTCGAA yielded a sensor-assay potency score (higher = more potent) (FAM57A) of -0.112.

For TAGTGGAGCAGGTACTTGTGTG, the sensor-assay potency score (higher = more potent) (FAM58A) was -1.12.

For TAATATCATCTTCATCTGCTTT, the sensor-assay potency score (higher = more potent) (FAM73A) was -0.807.

For TAGGGATTCAGTCTCATCGATT, the sensor-assay potency score (higher = more potent) (FAM58A) was -1.22.

TAAGCTACAAACACTCTACTAC showed a sensor-assay potency score (higher = more potent) (FAM55C) of 0.449.

TGCACCGAGGAAACCAGCCTGG showed a sensor-assay potency score (higher = more potent) (FAM57A) of -1.21.

In the case of TTGTAGTCAAAGTCCTCTCAAA, the sensor-assay potency score (higher = more potent) (FAM58A) is reported as -0.91.

TATAATATCGTAGCATTCTTTA was tested, and the sensor-assay potency score (higher = more potent) (FAM55C) was -1.01.

TTTAGCTGAATCAGAACCCTGC showed a sensor-assay potency score (higher = more potent) (FAM57A) of 0.947.

For TTGAAGACATGGCAATCAGGTA, the sensor-assay potency score (higher = more potent) (FAM58A) was -0.548.

ATCATCACGCAGTCGGTGCGGC gave a sensor-assay potency score (higher = more potent) (FAM57A) of -0.575.

In the case of TTGGACACATTGATGATGTCAC, the sensor-assay potency score (higher = more potent) (FAM58A) is reported as -0.0439.

In the case of TTACACAAAAGTCAATTCCTAA, the sensor-assay potency score (higher = more potent) (FAM55C) is reported as -0.448.

In the case of TTGAACCTTTGTCTGATGCTGC, the sensor-assay potency score (higher = more potent) (FAM73A) is reported as 0.182.

With TTTCACATCTTGCACAGCCATT the sensor-assay potency score (higher = more potent) (FAN1) was -1.51.

TTGCACACACTACTAGTTCAAC showed a sensor-assay potency score (higher = more potent) (FBXL3) of -1.05.

TATGGAAGTGTGTCTGTCCAGG was tested, and the sensor-assay potency score (higher = more potent) (FBXL3) was -0.66.

For TGTGTGTACATGGTAATCGTTC, the sensor-assay potency score (higher = more potent) (FCF1) was -0.765.

Work on TCGGTGAAGTTCTCGTAGCAGG yielded a sensor-assay potency score (higher = more potent) (FFAR2) of -0.822.

Sequence TAGCAGGTAATTTCATTGCCAC has a sensor-assay potency score (higher = more potent) (FFAR2) of -0.783.

TTGAAGCTGATTATTTCGGAAG gave a sensor-assay potency score (higher = more potent) (FEZ1) of -0.859.

ATTACTAGCACTAGAAGCCAAC gave a sensor-assay potency score (higher = more potent) (FEZ1) of -1.45.

TCAAACTCCAGCTCGTCCCGGC showed a sensor-assay potency score (higher = more potent) (FEZ1) of 0.386.
